# From PubChem BioAssay
# Shiga toxin inh: blocks Shiga toxin action in Vero cells; Vero cells, Shiga toxin protein synthesis inhibition reporter; 290,000 compounds, 9.2% hits; inhibition, % at 38.7 µM; AID 2315; in the data active = inhibition mostly above about 28%, no sharp cut-off; inactive = mostly below about 43%; note: 0% is about no effect
# RE007 growth inh: less growth of the S. pombe RE007 Vpr strain. S. pombe RE007 Vpr strain, BacTiter-Glo ATP luminescence, 24 h. Potency, µM (titrated, usually from 92.2 µM), inactives show at the highest dose activity change, negative = less growth, hits mostly inhibitors. 360,000 compounds, 0.21% hits. AID 651644; active = well fitted falling curve with a large enough effect; inconclusive = small, poorly fitted or top-dose-only effect; inactive = no such curve, though single readings can be large or run the other way; note: potency is the fitted concentration of half-maximal effect; % is set by controls: 0 for no effect and ±100 for the full control effect; nearly all actives have a fitted effect of over 50% in size
#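 Fission yeast strain RE007, carrying one chromosomally integrated HIV-1 vpr copy, was seeded at OD 0.01 in PMG+AL medium with 23 nL pinned compound. After 24 h at 30 °C and 99% humidity, viability was read by BacTiter-Glo luminescence.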
# LmPK inh: LmPK (Leishmania mexicana) enzyme inhibition. Q27686. purified LmPK, Kinase-Glo ATP luminescence, 1 h. Potency, µM (series often up to 57.5 µM), for inactives: at the highest dose activity change, negative = inhibition, hits mostly inhibitors. 290,000 compounds, 0.37% hits; note: potency is the fitted concentration of half-maximal effect; % is set by controls: 0 for no effect and ±100 for the full control effect
# Target sequence (Q27686 whole entry, looked up): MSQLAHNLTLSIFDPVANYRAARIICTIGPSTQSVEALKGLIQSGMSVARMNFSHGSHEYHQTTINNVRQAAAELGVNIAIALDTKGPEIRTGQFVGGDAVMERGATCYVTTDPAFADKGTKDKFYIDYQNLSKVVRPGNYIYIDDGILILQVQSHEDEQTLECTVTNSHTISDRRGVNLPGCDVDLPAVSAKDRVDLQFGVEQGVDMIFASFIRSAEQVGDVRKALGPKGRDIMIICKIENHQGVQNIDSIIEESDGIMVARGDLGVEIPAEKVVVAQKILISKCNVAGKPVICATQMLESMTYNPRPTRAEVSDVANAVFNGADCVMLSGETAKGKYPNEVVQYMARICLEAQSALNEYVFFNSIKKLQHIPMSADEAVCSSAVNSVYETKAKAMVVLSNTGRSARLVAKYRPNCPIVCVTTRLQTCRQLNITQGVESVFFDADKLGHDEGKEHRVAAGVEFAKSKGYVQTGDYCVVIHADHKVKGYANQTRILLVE
#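 0.1 nM LmPK, 0.5 mM PEP, 0.1 mM ADP; 50 mM imidazole pH 7.2, 7 mM MgCl2, 50 mM KCl; 1 h RT. Kinase-Glo luminescence readout, normalized to no-enzyme (full inhibition) and uninhibited wells.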
# FBPA Giardia inh: blocks Giardia fructose-bisphosphate aldolase activity; A8B2U2; purified Giardia FBPA; Potency, µM (highest dose often 59.6 µM), for inactives: at the highest dose activity, negative = inhibition, usual class: inhibitors; 290,000 compounds, 0.71% hits; note: potency is the fitted concentration of half-maximal effect; % is set by controls: 0 for no effect and ±100 for the full control effect; nearly all actives have a fitted effect of over 55% in size
#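 40 nM FBPA preincubated 10 min at RT with compound (up to 57.5 uM final), then substrate plus GAPDH/TPI/NAD/arsenate coupling and diaphorase/resazurin added. Fluorescence read after 20 min at RT, 525/598 nm.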
# TbPYK inhibitor: inhibitors of Trypanosoma brucei pyruvate kinase; Q57TT1; TbPYK enzyme, Kinase-Glo Plus ATP luminescence, 45 min; Potency, µM (top dose mostly 76.8 µM), without a hit: at the top dose activity, negative = inhibition, hits mostly inhibitors; 410,000 compounds, 0.12% hits; note: potency is the fitted concentration of half-maximal effect; % is set by controls: 0 for no effect and ±100 for the full control effect; nearly all actives have a fitted effect of over 50% in size
#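 Quantitative HTS: titrated library compounds versus trypanosomal pyruvate kinase in TEA buffer (pH 7.2) containing KCl, MgCl2, BSA and Tween-20. Reactions were initiated with ADP, 130 uM final. Kinase-Glo Plus luminescence was read after 45 min at RT.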
# CHX counter: counter-screen hit for Shiga toxin inhibitors, cycloheximide | cell reporter, cycloheximide protein synthesis inhibition counterscreen | 300,000 compounds, 12% hits | max response, %; in the data active = max response mostly above about 13%, no sharp cut-off; inactive = mostly below about 14%; note: read at 38.3 µM for the half of the compounds with a filed dose; 0% is about no effect
# * = called active by the depositor; ? = inconclusive; / = no result given; + = active, no number; [ ] = dose if it differs, or a comment. The full list was thinned out, with hits kept by preference. Unless noted, calls come from the whole dose curve; as a rule, active = well fitted curve in the direction sought with a large enough effect; inconclusive = small, poorly fitted or top-dose-only effect, or another doubt; inactive = no such curve, though single readings can be large; an effect the other way counts as inactive or inconclusive.
SMILES,Shiga toxin inh,RE007 growth inh,LmPK inh,FBPA Giardia inh,TbPYK inhibitor,CHX counter
CN(C(=O)Cn1nnc(-c2cccnc2)n1)C1CCCCC1,-4.8,-0.8%,3.8%,5.4%,-5.2%,2.1
CCCCNC(=O)CCC(=O)Nc1ccc2nc(N3CCC(C)CC3)cc(C)c2c1,54.7*,-2.5%,3.7%,-12.7%,-3.0%,29.9*
O=C(COc1ccc(/C=N/NC(=O)c2cccnc2)cc1)Nc1ccccc1,24.7,3.9%,-4.0%,/,-1.3%,29.0*
Cc1ccccc1NC(=O)C1C2/C=C\CCCCC21 (centres undefined),11.1,29.2%,-3.3%,2.0%,10.6%,-0.9
CCOc1ccc(S(=O)(=O)Nc2nc3ccccc3nc2Nc2ccc(N3CCOCC3)cc2)cc1,4.1,-0.5%,3.2%,-2.3%,6.6%,13.4*
COc1ccc(/C=N/NC(=O)c2cccc([N+](=O)[O-])c2)cc1O,101.6*,-11.4%,-3.2%,-2.8%,-1.1%,24.9*
Cc1ccc(-c2cc(-c3coc4ccc(Cl)cc4c3=O)c3c(n2)-c2ccccc2OC3)cc1,/,/,/,/,-5.5%,/
COc1ccc(C2CC(=O)Nc3c2c(C)nn3-c2nncc(-c3ccc(C)cc3)n2)c(OC)c1OC (centres undefined),/,/,/,/,-12.1%,/
CCOC(=O)/C=C(/C)N1N=C(c2ccc(OC)cc2)CC1c1cccc([N+](=O)[O-])c1 (centres undefined),113.2*,-4.4%,-0.7%,-24.5%,-9.3%,46.0*
COc1ccc(-c2nnc(SC(C)C(=O)Nc3ccc4c(c3)OCCO4)o2)cc1 (centres undefined),+,-9.2%,-2.8%,-6.3%,-3.7%,35.0*
CC(=O)c1sc(NC(=O)CCS(=O)(=O)c2ccc(F)cc2)nc1C,/,8.2%,/,/,-0.9%,/
Cc1ncoc1C(=O)Nc1ccc2c(c1)OCCO2,76.6*,-11.9%,15.8µM*,-1.1%,-29.0%,46.7*
CCOC(=O)Cn1cc(/C=C(\C#N)C(=O)N2CCOCC2)c2ccccc21,74.0*,0.7%,2.6%,4.8%,-3.2%,10.3*
Cc1ccc(SCc2cn3cc(Cl)ccc3n2)cc1,61.6*,?,2.5%,-5.1%,5.5%,51.5*
COc1ccc2c(c1)C(=O)[C@H](OC(=O)Nc1ccc(OC(F)F)cc1)[C@@H](c1ccc(OC)c(Br)c1)O2,/,/,/,0.1%,/,/
Cc1cccc(/N=C/c2c(O)[nH]c3ccccc23)n1,91.6*,1.0%,-22.4%,-13.4%,-1.4%,46.1*
CC(=O)c1cccc(NC(=O)N2CCC(c3ccc(C)cc3)C2)c1 (centres undefined),48.6*,-0.9%,4.6%,?,-1.3%,27.3
Cc1ccc2nc(NC(=O)c3ccccn3)sc2c1,-11.3,?,-25.3%,?,-15.1%,-7.4
CN(Cc1ccccc1)C(=O)COC(=O)c1ccc2c(c1)OCO2,53.8*,-4.8%,-3.4%,5.5%,2.6%,33.3*
CC(=O)c1sc(NS(=O)(=O)c2ccc(C)cc2)nc1-c1ccccc1,-5.6,-10.6%,-6.8%,13.3%,0.4%,3.9
Cc1c(CC(=O)N[C@H](C(=O)O)C(C)C)c(=O)oc2cc3c(cc12)CCC(C)(C)O3,97.9*,10.2%,0.3%,2.0%,-19.2%,66.5*
Cc1cccnc1NC(=O)c1ccc(OCC2CCCO2)cc1 (centres undefined),/,7.2%,/,/,3.6%,/
O=[N+]([O-])c1ccc(C2Oc3ccccc3C3CC(c4ccccc4)=NN32)s1 (centres undefined),113.5*,/,-1.7%,-26.1%,/,60.6*
CCOc1ccc(NC(=O)c2ccc3c(c2)C(=O)N(Cc2ccncc2)C3=O)cc1,/,-8.9%,/,/,-0.7%,/
c1cc(-c2noc(CCC3CCCC3)n2)ccn1,15.4,-10.3%,1.7%,0.6%,-8.2%,16.7*
SMILES,Shiga toxin inh,RE007 growth inh,LmPK inh,FBPA Giardia inh,TbPYK inhibitor,CHX counter
Cc1c(CC(=O)NCCC(C)C)c(=O)oc2cc3c(cc12)CCC(C)(C)O3,-4.8,6.6%,1.9%,6.3%,-10.9%,2.9
O=C(O)C(C=C(Cl)Cl)N1CCOCC1 (centres undefined),/,12.7%,/,/,-1.2%,/
COc1cccc(-c2nc(-c3ccc(C(=O)O)cc3)no2)c1,/,/,/,/,-15.4%,/
N/C(=N\OC(=O)COc1ccc(Br)cc1Cl)c1ccncc1,120.9*,5.9%,-1.5%,6.7%,-11.4%,88.3*
Cc1ccc2nc(N/C(=N/S(=O)(=O)c3cccs3)c3ccccc3Cl)sc2c1,-1.3,5.3%,1.7%,19.8%,2.8%,15.5
COc1ccccc1CNC(=O)Cn1c(-c2ccc(F)cc2)cc(C(C)=O)c1C,/,/,/,/,0.1%[15.4 µM],/
COc1ccccc1Nc1nc(N)nc(CSC(=S)N2CCN(c3ccccc3)CC2)n1,21.2,-1.5%,-7.7%,-0.8%,-0.6%,17.6
CCOc1ccc(NC(=O)C(C)n2c(=O)cc(C)c3c(C)nn(-c4ccccc4)c32)cc1 (centres undefined),/,/,/,/,-3.7%,/
O=C(Nc1ccc(C(=O)N2CCCCC2)cc1)c1ccccc1,/,-11.8%,/,/,?,/
Cc1ccccc1/C(N)=N/OC(=O)c1cccs1,61.0*,-20.4%,?,-0.9%,-12.3%,27.1*
Cc1cc(C(=O)NNC(=S)NC2CCCCC2)cs1,33.7,3.2%,-7.7%,/,-13.3%,17.0*
COc1ccc(Nc2nccc(-c3cccc(N)c3)n2)cc1,71.0*,2.6%,0.1%,-7.8%,4.3%,68.2*
Cc1ccc(C)c(OCC(=O)O/N=C(\N)c2cccc([N+](=O)[O-])c2)c1,10.1,-16.1%,-0.2%,2.6%,-1.1%,-2.1
COC(=O)c1ccccc1NC(=O)CN1CCC(C(=O)c2ccc3c(c2)OCCO3)CC1,-9.3,7.0%,6.3%,14.6%,-4.4%,-3.4
CCOC(=O)c1ccc(N2C(=O)CC(N3CCN(Cc4ccccc4)CC3)C2=O)cc1 (centres undefined),-5.3,-23.5%,0.2%,7.3%,1.4%,-1.8
Cc1ccc2scc(N3CCCC(C)C3)c(=O)c2c1 (centres undefined),/,/,/,/,-0.3%,/
COc1cccc(NC(=O)N2CCN(c3cccc(C)c3)C(C)C2)c1 (centres undefined),50.3*,-4.3%,4.0%,-4.3%,4.4%,33.6*
O=C(Nc1nccs1)c1sc2ccccc2c1Cl,78.0*,-25.5%,-11.3%,1.2%,-5.9%,30.1*
Cc1ccc2oc(=O)c(-c3nc(-c4cccs4)no3)cc2c1,/,/,/,/,-5.1%,/
COc1ccc(-c2noc(CSCC(=O)Nc3ccc(C)cc3Br)n2)cc1OC,/,/,/,/,-4.4%,/
c1ccc(-c2nnc3sc(CN4CCc5ccccc54)cn23)cc1,46.3*,3.1%,2.1%,-7.1%,-5.2%,24.2
Cc1ccc(/C=N/NC(=O)NC2CCCCC2)o1,41.5*,10.6%,1.1%,-1.3%,-5.3%,20.9*
COc1ccc(/C=C/C(=O)Nc2ccccc2)cc1S(=O)(=O)N1CCOCC1,16.6,1.5%,2.8%,-3.7%,-6.5%,10.7*
Cc1cccc(NC(=O)CSc2nnc(NC(=O)CN3CCCCC3)s2)c1,12.6,/,-2.4%,1.7%,/,1.0
Cc1ccc(-c2nsc(SCC(=O)NCC3CCCO3)n2)cc1 (centres undefined),55.6*,11.9%,-0.1%[11.5 µM],5.0%,-6.3%,19.4
Cc1ccc(NC(=O)CN(C)S(=O)(=O)c2ccc3c(c2)CCC(=O)N3)c(C)c1,/,/,/,/,-6.0%,/
Nc1nc(Nc2ccccc2)nc(NCc2ccccc2)c1[N+](=O)[O-],-2.1,7.8%,1.9%,-10.3%,2.7%,8.7
